Test [1] can be described thus: qHTS assay to identify small molecule antagonists of the glucocorticoid receptor (GR) signaling pathway - cell viability counter screen (AID 720693). Also: nearly all actives have a fitted effect of over 55% in size. Also: potency is read from the fitted curve at half-maximal effect.
Test [2] is described as follows: qHTS assay for identifying genotoxic compounds that show differential cytotoxicity against isogenic chicken DT40 cell lines with known DNA damage response pathways - wild type cell line (AID 743012). Also: nearly all actives have a fitted effect of over 60% in size. Also: potency is read from the fitted curve at half-maximal effect. Put shortly:
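Endpoint: CellTiter-Glo luminescence, 30 min RT. Cells: wild type DT40, 300/well. Exposure: compounds in DMSO, 40 h, 37 C/5% CO2, after ~0.5 h pre-incubation.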

Test [3] in a line: qHTS assay for identifying genotoxic compounds that show differential cytotoxicity against isogenic chicken DT40 cell lines with known DNA damage response pathways - Rad54/Ku70 mutant cell line (AID 743015). Also: nearly all actives have a fitted effect of over 60% in size. Also: potency is read from the fitted curve at half-maximal effect. Background: Quantitative high-throughput screening tests each substance at several concentrations.
Test [4] is described as follows: qHTS assay to identify small molecule antagonists of the androgen receptor (AR) signaling pathway - cell viability counter screen (AID 743033; also: nearly all actives have a fitted effect of over 45% in size).
A short description of test [5]: qHTS assay to identify small molecule antagonists of the androgen receptor (AR) signaling pathway using the MDA cell line - cell viability counter screen (AID 743041; also: nearly all actives have a fitted effect of over 45% in size). The essentials: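 Cytotoxicity counter screen: MDA-kb2 AR-luc cells, compound + R1881, 16 h, 37C, 0% CO2; CellTiter-Fluor added at 15.5 h, fluorescence read after 30 min.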
Test [6] can be described thus: qHTS assay to identify small molecule antagonists of the thyroid receptor (TR) signaling pathway - cell viability counter screen (AID 743064). Also: nearly all actives have a fitted effect of over 50% in size. Also: potency is read from the fitted curve at half-maximal effect. Put shortly:
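GH3.TRE-Luc rat pituitary cells dosed after 4 hr plating, co-stimulated with T3 at 1 nM final, incubated 23.5 h at 37 C. Viability measured in the same wells by CellTiter-Fluor fluorescence after 30 min further at 37 C.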

Test [7] is described as follows: qHTS assay to identify small molecule antagonists of the thyroid receptor (TR) signaling pathway (AID 743065). Also: nearly all actives have a fitted effect of over 55% in size. Also: potency is read from the fitted curve at half-maximal effect. Put shortly: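 GH3.TRE-Luc rat pituitary cells (two TREs driving luciferase) were dosed with compound, then stimulated with 1 nM T3 (final) for 23.5 h at 37 C. ONE-Glo luminescence was the read-out, with CellTiter-Fluor fluorescence as the cytotoxicity counter-screen.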

In test [8] the test system is thyroid hormone receptor (rat, GH3 cells). Briefly: qHTS assay to identify small molecule agonists of the thyroid receptor (TR) signaling pathway (AID 743066; calls by dose curve).
Test [9] addresses Estrogen receptor (Homo sapiens) (UniProt P03372). Briefly: qHTS assay to identify small molecule antagonists of the estrogen receptor alpha (ER-alpha) signaling pathway (AID 743069; active = well fitted curve in the direction sought with a large enough effect in the signal ratio in the repeat runs, not every such curve was filed as active; the % refers to the signal ratio). Put shortly: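 Beta-lactamase FRET fluorescence is read after 2 hr at room temperature with LiveBLAzer B/G substrate. Before that, ER-alpha-bla HEK293 cells sit 4 hr after plating, then receive compound plus 17beta-estradiol and incubate 18 hr at 37C.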

Test [10] can be described thus: qHTS assay to identify small molecule antagonists of the estrogen receptor alpha (ER-alpha) signaling pathway - cell viability counter screen (AID 743074; calls by dose curve;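 also: HEK293 cells carrying ER-alpha-UAS-bla reporter stimulated with 17beta-estradiol; nearly all actives have a fitted effect of over 45% in size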).
The target in test [11] is Estrogen receptor (Homo sapiens) (UniProt P03372). Briefly: qHTS assay to identify small molecule agonists of the estrogen receptor alpha (ER-alpha) signaling pathway (AID 743075; calls by dose curve;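 also: HEK293 GripTite cells with ER-alpha and UAS-driven beta-lactamase reporter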; also: potency is read from the fitted curve at half-maximal effect).
The target is the same in test [12]. Nature of the test: qHTS assay to identify small molecule agonists of the estrogen receptor alpha (ER-alpha) signaling pathway using the BG1 cell line (AID 743079). Also: nearly all actives have a fitted effect of over 20% in size. Also: potency is read from the fitted curve at half-maximal effect.
Test [13] in a line: qHTS assay to identify small molecule antagonists of the estrogen receptor alpha (ER-alpha) signaling pathway using the BG1 cell line (AID 743080; calls by dose curve;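 also: BG1 cells stimulated with 17beta-estradiol alongside compound; nearly all actives have a fitted effect of over 25% in size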; also: potency is read from the fitted curve at half-maximal effect). The essentials:
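Quantitative HTS on the Tox21 10K library: BG1 cells with endogenous ER-alpha and ERE-luciferase reporter, 17beta-estradiol stimulation, 21.5 h compound exposure, luminescence endpoint with parallel fluorescence cytotoxicity counter-read.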

Test [14] is described as follows: qHTS assay to identify small molecule antagonists of the estrogen receptor alpha (ER-alpha) signaling pathway using the BG1 cell line - cell viability counter screen (AID 743081).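 Also: compound given together with 17beta-estradiol as the ER stimulus; series mostly up to about 70 µM; nearly all actives have a fitted effect of over 45% in size.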
The target of the next test is Aromatase (Homo sapiens) (UniProt P11511). Nature of the test: qHTS assay to identify aromatase inhibitors (AID 743083). Also: series mostly up to about 70 µM; nearly all actives have a fitted effect of over 55% in size.
The target of test [15] is Androgen receptor (Homo sapiens) (UniProt P10275). Nature of the test: qHTS assay to identify small molecule agonists of the androgen receptor (AR) signaling pathway using the MDA cell line (AID 743040; also: nearly all actives have a fitted effect of over 20% in size). The essentials:
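Luciferase read-out, ONE-Glo, 30 min RT. Cells: MDA-kb2 AR-luc, MMTV promoter with AR and GR response elements. Compound exposure 16 h, 37C, 0% CO2, after 5 h pre-incubation. qHTS agonist mode.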

For test [16] the target is unchanged. Nature of the test: qHTS assay to identify small molecule antagonists of the androgen receptor (AR) signaling pathway using the MDA cell line (AID 743042; also: nearly all actives have a fitted effect of over 55% in size). Put shortly: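 MDA-kb2 breast carcinoma cells carrying MMTV-luciferase (AR/GR responsive) were co-treated with compounds and the agonist R1881 for 16 h at 37C. Inhibition read as ONE-Glo luminescence; CellTiter-Fluor fluorescence measured in parallel for cytotoxicity.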

Results on 14 compounds are retold here after PubChem BioAssay (Tox21).

Where “and” joins values, the source holds several entries; their conditions need not be identical. Equal values may be shown once. Results filed as inconclusive are left out. Some structures have more than one record in an assay (separate samples or runs), and their calls can disagree. Calls of active or inactive are those of the source. Unless noted, calls follow the shape of the dose curve; as a rule, active = well fitted curve in the direction sought with a large enough effect in the repeat runs; inconclusive = weak or mixed curves; inactive = no such curve, though single readings can be large; an effect the other way counts as inactive or inconclusive.
% is scaled to controls: 0 for no effect and ±100 for the full control effect.

Sequence of Androgen receptor (Homo sapiens) (P10275 whole entry, looked up): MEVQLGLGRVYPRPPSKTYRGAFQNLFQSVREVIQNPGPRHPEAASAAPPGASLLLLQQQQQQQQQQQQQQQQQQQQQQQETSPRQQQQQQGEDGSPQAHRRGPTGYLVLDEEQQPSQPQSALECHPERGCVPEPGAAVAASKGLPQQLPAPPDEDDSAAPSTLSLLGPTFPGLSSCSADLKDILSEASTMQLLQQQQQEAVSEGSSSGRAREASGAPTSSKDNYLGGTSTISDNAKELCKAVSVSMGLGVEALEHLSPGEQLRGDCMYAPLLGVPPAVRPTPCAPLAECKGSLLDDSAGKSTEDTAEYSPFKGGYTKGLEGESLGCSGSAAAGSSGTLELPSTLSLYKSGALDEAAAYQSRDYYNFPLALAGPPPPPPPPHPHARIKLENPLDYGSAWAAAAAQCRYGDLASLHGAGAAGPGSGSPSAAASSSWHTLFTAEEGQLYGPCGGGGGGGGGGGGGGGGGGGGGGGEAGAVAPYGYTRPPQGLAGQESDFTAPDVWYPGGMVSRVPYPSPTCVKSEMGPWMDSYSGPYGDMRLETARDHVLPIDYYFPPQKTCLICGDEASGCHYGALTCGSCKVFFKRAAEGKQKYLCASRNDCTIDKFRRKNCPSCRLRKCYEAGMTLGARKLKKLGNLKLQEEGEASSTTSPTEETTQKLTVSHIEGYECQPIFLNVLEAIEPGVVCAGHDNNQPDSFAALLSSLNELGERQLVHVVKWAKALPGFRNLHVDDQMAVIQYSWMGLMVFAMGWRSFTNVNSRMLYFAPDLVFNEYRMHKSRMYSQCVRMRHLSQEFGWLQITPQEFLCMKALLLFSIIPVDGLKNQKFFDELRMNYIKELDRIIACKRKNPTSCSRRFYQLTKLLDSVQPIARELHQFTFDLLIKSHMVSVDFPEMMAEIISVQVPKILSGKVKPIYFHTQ
Sequence of Estrogen receptor (Homo sapiens) (P03372 whole entry, looked up): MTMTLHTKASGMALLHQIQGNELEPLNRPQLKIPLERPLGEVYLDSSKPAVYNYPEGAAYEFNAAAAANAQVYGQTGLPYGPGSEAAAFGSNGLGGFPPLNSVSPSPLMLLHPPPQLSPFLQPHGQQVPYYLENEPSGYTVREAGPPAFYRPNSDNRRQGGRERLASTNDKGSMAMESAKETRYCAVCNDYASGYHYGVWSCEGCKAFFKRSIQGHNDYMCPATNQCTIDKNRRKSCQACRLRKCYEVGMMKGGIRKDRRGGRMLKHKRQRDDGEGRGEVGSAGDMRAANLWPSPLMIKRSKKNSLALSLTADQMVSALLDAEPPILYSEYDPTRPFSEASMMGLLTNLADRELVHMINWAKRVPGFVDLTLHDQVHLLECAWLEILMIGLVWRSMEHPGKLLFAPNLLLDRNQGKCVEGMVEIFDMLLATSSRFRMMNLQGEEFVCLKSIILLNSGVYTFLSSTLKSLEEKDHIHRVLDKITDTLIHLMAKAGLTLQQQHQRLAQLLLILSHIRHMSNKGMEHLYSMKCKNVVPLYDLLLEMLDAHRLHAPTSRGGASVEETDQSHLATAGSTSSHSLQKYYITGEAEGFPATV
Sequence of Aromatase (Homo sapiens) (P11511 whole entry, looked up): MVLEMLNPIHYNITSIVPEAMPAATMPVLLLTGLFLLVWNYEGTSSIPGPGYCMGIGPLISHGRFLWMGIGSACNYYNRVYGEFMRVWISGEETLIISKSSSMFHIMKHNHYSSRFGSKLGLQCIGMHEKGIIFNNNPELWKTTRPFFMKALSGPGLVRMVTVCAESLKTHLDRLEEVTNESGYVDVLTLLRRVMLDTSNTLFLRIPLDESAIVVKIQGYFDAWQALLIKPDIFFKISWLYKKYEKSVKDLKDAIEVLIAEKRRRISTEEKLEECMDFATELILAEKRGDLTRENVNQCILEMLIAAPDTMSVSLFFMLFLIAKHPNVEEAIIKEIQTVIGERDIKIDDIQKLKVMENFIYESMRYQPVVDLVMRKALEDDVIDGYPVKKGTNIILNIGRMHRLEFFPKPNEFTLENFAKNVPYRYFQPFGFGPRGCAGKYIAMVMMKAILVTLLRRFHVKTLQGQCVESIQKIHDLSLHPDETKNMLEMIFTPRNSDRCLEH

On to `O=C(O)CCCCC1CCSS1` (stereo unspecified), for which the Potency entry in test [1], in test [2], in test [3], in test [5], in test [6] and in [7] was “inactive” in each case. In addition, the Potency entry (in [9]; in test [11]; in test [12]; in test [13]; in [14]; in the test with Aromatase (Homo sapiens)) was “inactive” throughout. The result in test [4], in test [8] and in [10] was inactive.
Consider `NC(N)=NC(N)=NCCc1ccccc1`, for which the Potency entry (in test [1]; in [6]; in [9]; in [11]; in test [14]; in the test with Aromatase (Homo sapiens)) was “inactive” in each case. In addition, the Potency in test [3] is 17.1 µM (active) [middle of 4 runs]; in test [7], 60.8 µM (active). The outcome in test [4], in [8] and in test [10] was inactive.
Turning to `O=c1c(-c2ccc(O)cc2)coc2cc(O)cc(O)c12`, the Potency entry (in test [1]; in test [15]; in test [5]; in [16]; in test [14]; with Aromatase (Homo sapiens)) was “inactive” throughout. Besides, the Potency in test [2] was 11.9 µM (active) and 30.6 µM (active); in [3], 11.9 µM (active) and 47.7 µM (active) and 27.3 µM (active); in test [6] it was 21.1 µM (active) and 47.7 µM (active); in test [7], 11.9 µM (active) and 47.7 µM (active) and 21.7 µM (active). The outcome in test [4], in [8] and in [10] was inactive.
Consider `OC[C@@H](O)[C@@H](O)[C@H](O)[C@H](O)CO`, for which the Potency entry in test [1], in test [2], in test [3], in test [5], in test [6] and in test [7] was “inactive” each time. Moreover, the Potency result (in test [9]; in test [11]; in [12]; in test [13]; in test [14]; with Aromatase (Homo sapiens)) was “inactive” throughout. For the same compound, the compound was classed as inactive in [4], in [8] and in [10].
Take `C1CNCCN1`: the Potency entry in test [1], in test [2], in test [5], in test [6], in [7] and in test [9] was “inactive” throughout. Besides, the Potency entry (in [11]; in test [13]; in test [14]; with Aromatase (Homo sapiens)) was “inactive” in each case. In addition, the Potency entry in [3] is “inactive and 62.9 µM (active)”; in [12], “inactive and 68 µM (active)”. Moreover, the compound was called inactive in [4], in test [8] and in test [10].
Turning to `C=C(C)OC(C)=O`, the Potency entry in test [1], in test [2], in [3], in test [5], in [7] and in test [9] was “inactive” each time. Further, the Potency result (in test [11]; in test [12]; in test [13]; in test [14]; with Aromatase (Homo sapiens)) was “inactive” each time. The compound was called inactive in test [4], in test [8] and in test [10].
On to `CCOCCO`, for which the Potency result in [1], in test [2], in test [3], in test [5], in [6] and in [7] was “inactive” in each case. Moreover, the Potency entry (in test [14]; in the test with Aromatase (Homo sapiens)) was “inactive” throughout. Further, the compound was classed as inactive in [4], in [8] and in [10].
As to `CC1(C)O[C@@H]2[C@@H](CO[C@@]3(COS(N)(=O)=O)OC(C)(C)O[C@@H]23)O1`, the Potency entry in test [1], in [2], in test [3], in test [5], in [6] and in test [7] was “inactive” throughout. Moreover, the Potency result (in [9]; in test [11]; in test [12]; in [13]; in [14]; in the test with Aromatase (Homo sapiens)) was “inactive” each time. In addition, the compound was classed as inactive in test [4], in [8] and in test [10].
As to `CC1=NN(c2ccccc2)C(=O)C1`, the Potency result in test [1], in [2], in [3], in test [5], in [6] and in test [7] was “inactive” each time. Also, the Potency entry (in test [9]; in test [11]; in test [12]; in test [13]; in test [14]; with Aromatase (Homo sapiens)) was “inactive” each time. Further, the result in test [4], in test [8] and in test [10] was inactive.
In the case of `CCN(CC)CCOC(=O)c1ccc(N)cc1`, the Potency entry in test [1], in test [2], in test [3], in test [5], in [6] and in test [7] was “inactive” each time. Further, the Potency result (in test [14]; with Aromatase (Homo sapiens)) was “inactive” each time. Besides, the compound was classed as inactive in test [4], in [8] and in test [10].
Turning to `CCCCC/C(C=O)=C\c1ccccc1`, the Potency entry in test [1], in test [2], in [3], in test [5], in [7] and in test [14] was “inactive” each time. Also, in the test with Aromatase (Homo sapiens), the Potency entry was “inactive”. Moreover, the outcome in [4], in test [8] and in [10] was inactive. In addition, the Potency result in test [6] was “inactive and 61.2 µM (active)”.
Regarding `CC(C)(C)CC(C)(C)c1ccc(O)c(-n2nc3ccccc3n2)c1`, the Potency in test [1] was 49.7 µM (active); in [6] it was 26.6 µM (active) and 30.6 µM (active); in [7], 21.1 µM (active) and 62 µM (active) and 27.3 µM (active); in [13], “inactive and 61.1 µM (active)”. In addition, the Potency entry in test [2], in test [3], in test [5], in test [9], in [11] and in test [12] was “inactive” throughout. In addition, the Potency result (in [14]; with Aromatase (Homo sapiens)) was “inactive” in each case. Also, the compound was classed as inactive in [4], in test [8] and in test [10].
Take `CC(=O)OC/C=C(C)/C=C/C=C(C)/C=C/C1=C(C)CCCC1(C)C`: the Potency result in [1], in test [5], in [6], in test [7], in test [9] and in test [12] was “inactive” in each case. Moreover, the Potency result (in [13]; in test [14]; in the test with Aromatase (Homo sapiens)) was “inactive” in each case. The Potency in [2] was 61.1 µM (active); in [3], 47.4 µM (active) and 30.6 µM (active); in test [11] it was “inactive and 33.8 µM [activator] (active)”. Further, the call in test [4], in [8] and in test [10] was inactive.
For `COC(=O)c1ccc(C=O)cc1`, the Potency entry in test [1], in test [2], in [3], in [5], in [6] and in test [7] was “inactive” throughout. For the same compound, the Potency result (in test [9]; in [11]; in test [12]; in [13]; in test [14]; with Aromatase (Homo sapiens)) was “inactive” throughout. Besides, the outcome in test [4], in test [8] and in test [10] was inactive.
